# From the supplement of paper PMC8728848
# The full list was thinned out, with the strongest signals kept by preference.
# B1: Lb MiSSP8 (Laccaria bicolor) (protein)
# chain: MYFHTLFACATLMLITTAHASPTVINSLDSRKADLNGDVEARHAADWRRDSDWRRDSDWRRDSDWRRDSD
# Tests used:
# Assay in all cases: glycan array binding signal (z-score within array); higher = stronger binding
# Conditions in all cases: glycan notation: IUPAC condensed, linker removed
# [1] = biological target: Fuc(a1-2)Gal(b1-3)GlcNAc(b1-2)Man(a1-3)[Fuc(a1-2)Gal(b1-3)GlcNAc(b1-2)Man(a1-6)]Man(b1-4)GlcNAc(b1-4)[Fuc(a1-6)]GlcNAc
# Summary of the method: (§1)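 Arrays were curated from the Consortium for Functional Glycomics database, 3228 in total, and kept only where the protein sequence was available. Binding is expressed as a within-array Z-score. This score was averaged across arrays of the same protein sequence at different concentrations or buffers and across linkers, and negative values can be read as non-binding.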
# [2] = biological target: Fuc(a1-2)Gal(b1-4)[Fuc(a1-3)]GlcNAc(b1-2)[Fuc(a1-2)Gal(b1-4)[Fuc(a1-3)]GlcNAc(b1-4)]Man(a1-3)[Fuc(a1-2)Gal(b1-4)[Fuc(a1-3)]GlcNAc(b1-2)Man(a1-6)]Man(b1-4)GlcNAc(b1-4)GlcNAc
# Summary of the method: as §1
# [3] = biological target: Fuc(a1-2)[Gal(a1-3)]Gal(b1-3)GalNAc
# Summary of the method: as §1
# [4] = biological target: Fuc(a1-2)[Gal(a1-3)]Gal(b1-4)GlcNAc(b1-6)GalNAc
# Summary of the method: as §1
# [5] = biological target: Fuc(a1-2)[GalNAc(a1-3)]Gal(b1-4)GlcNAc
# Summary of the method: as §1
# [6] = biological target: Fuc(a1-3)[GalNAc(b1-4)]GlcNAc
# Summary of the method: as §1
# [7] = biological target: Gal(a1-3)Gal(b1-3)GlcNAc(b1-6)GalNAc
# Summary of the method: as §1
# [8] = biological target: Gal(a1-3)Gal(b1-3)[Fuc(a1-4)]GlcNAc(b1-2)Man(a1-3)[Gal(a1-3)Gal(b1-3)[Fuc(a1-4)]GlcNAc(b1-2)Man(a1-6)]Man(b1-4)GlcNAc(b1-4)GlcNAc
# Summary of the method: as §1
# [9] = biological target: Gal(a1-3)Gal(b1-4)GlcNAc(b1-6)GalNAc
# Summary of the method: as §1
# [10] = biological target: Gal(a1-3)Gal(b1-4)[Fuc(a1-3)]GlcNAc
# Summary of the method: as §1
# [11] = biological target: Gal(a1-4)Gal(b1-4)GlcNAc(b1-2)Man(a1-3)[Gal(a1-4)Gal(b1-4)GlcNAc(b1-2)Man(a1-6)]Man(b1-4)GlcNAc(b1-4)GlcNAc
# Summary of the method: as §1
# [12] = biological target: Gal(b1-3)GalNAc(a1-3)[Fuc(a1-2)]Gal(b1-4)GlcNAc
# Summary of the method: as §1
# [13] = biological target: Gal(b1-3)GlcNAc(a1-6)Gal(b1-4)GlcNAc
# Summary of the method: as §1
# Gal(b1-4)Gal = biological target: Gal(b1-4)Gal
# Summary of the method: as §1
# Gal(b1-4)Glc = biological target: Gal(b1-4)Glc
# Summary of the method: as §1
# [14] = biological target: Gal(b1-4)GlcNAc(b1-2)[Gal(b1-4)GlcNAc(b1-4)]Man(a1-3)[GlcNAc(b1-4)][Gal(b1-4)GlcNAc(b1-2)Man(a1-6)]Man(b1-4)GlcNAc(b1-4)GlcNAc
# Summary of the method: as §1
# [15] = biological target: Gal(b1-4)GlcNAc(b1-3)Gal(b1-4)GlcNAc(b1-2)[Gal(b1-4)GlcNAc(b1-3)Gal(b1-4)GlcNAc(b1-6)]Man(a1-6)[Gal(b1-4)GlcNAc(b1-3)Gal(b1-4)GlcNAc(b1-2)Man(a1-3)]Man(b1-4)GlcNAc(b1-4)GlcNAc
# Summary of the method: as §1
# [16] = biological target: Gal(b1-4)GlcNAc(b1-6)GalNAc
# Summary of the method: as §1
# Gal3S4S(b1-4)GlcNAc = biological target: Gal3S4S(b1-4)GlcNAc
# Summary of the method: as §1
# Gal6S(b1-4)GlcNAc6S = biological target: Gal6S(b1-4)GlcNAc6S
# Summary of the method: as §1
# [17] = biological target: GalNAc(b1-3)Gal(a1-4)Gal(b1-4)GlcNAc(b1-3)Gal(b1-4)Glc
# Summary of the method: as §1
# [18] = biological target: GalNAc(b1-4)GlcNAc(b1-2)Man
# Summary of the method: as §1
# GlcA(b1-3)GlcNAc = biological target: GlcA(b1-3)GlcNAc
# Summary of the method: as §1
binder,measurement,setting,value
B1,glycan array binding signal (z-score),[1],1.26
same,glycan array binding signal (z-score),[2],1.27
same,glycan array binding signal (z-score),[3],0.371
same,glycan array binding signal (z-score),[4],-0.53
same,glycan array binding signal (z-score),[5],-0.502
same,glycan array binding signal (z-score),[6],1.06
same,glycan array binding signal (z-score),[7],-0.806
same,glycan array binding signal (z-score),[8],1.55
same,glycan array binding signal (z-score),[9],-0.599
same,glycan array binding signal (z-score),[10],-0.488
same,glycan array binding signal (z-score),[11],10.8
same,glycan array binding signal (z-score),[12],-0.267
same,glycan array binding signal (z-score),[13],-0.136
same,glycan array binding signal (z-score),Gal(b1-4)Gal,-3.19
same,glycan array binding signal (z-score),Gal(b1-4)Glc,0.702
same,glycan array binding signal (z-score),[14],-0.274
same,glycan array binding signal (z-score),[15],2.86
same,glycan array binding signal (z-score),[16],-0.433
same,glycan array binding signal (z-score),Gal3S4S(b1-4)GlcNAc,-0.771
same,glycan array binding signal (z-score),Gal6S(b1-4)GlcNAc6S,-0.571
same,glycan array binding signal (z-score),[17],4.15
same,glycan array binding signal (z-score),[18],-0.744
same,glycan array binding signal (z-score),GlcA(b1-3)GlcNAc,3.78
